This note sets out measurements from PubChem BioAssay (NCI).

The nature of the assay: NCI Yeast Anticancer Drug Screen. Data for the mlh1 rad18 strain (AID 175). To be noted: S. cerevisiae mlh1 rad18 strain growth inhibition, stronger effect = higher value. On the procedure: Growth inhibition of yeast strains with defined genetic alterations is measured as a screen for potential anti-cancer activity. Selected strains with alterations in DNA damage repair or cell cycle control were exposed to compounds and growth inhibition was measured relative to vehicle treated controls. The strain used in this assay is mlh1 rad18

The mark [1] stands for this setting: at 5.0 µM (retest, dose inferred, filed as 0.5).
The mark [2] stands for this setting: at 50.0 µM (retest, dose inferred, filed as 5.0).

Compounds without any hit were thinned out: in the full panel of roughly 79,000, 15% have a hit. A number with no mark means an inactive call. The source made the active and inactive calls. No stated cut-off is given here; in the data, active means growth inhibition above about 70%; inactive means the rest.

As to `CCOc1c(N=Nc2ccc(Cl)cc2)c(-c2ccccc2)nn1C(=S)S`, the growth inhibition is 2% under setting [1], 91% (active) under setting [2] and 94.4% (active) (at 50.0 µM).

On to `CCOC(=O)C1=C(C)Oc2cc3c(cc2C1c1cc(OC)c(OC)c(OC)c1)OCO3` (configuration not stated), for which the growth inhibition by setting is: under setting [1], 12%; under setting [2], 83% (active); (at 50.0 µM) 45.8%.

Take `O=C1C2=C(c3ccccc31)C(c1ccccc1Cl)NC(=S)N2` (configuration not stated): the growth inhibition reads like this: under setting [1], -8%; under setting [2], 40%; (at 50.0 µM) 74.8% (active).

With `CC(=O)Oc1ccc2cc(-c3ccccc3OC(C)=O)c(=O)oc2c1`, the growth inhibition was 12% under setting [1], 0% under setting [2] and 74.5% (active) (at 50.0 µM).

Turning to `CC(C)C(C)(C(=O)O)C(C)C`, the growth inhibition was 1% under setting [1], 0% under setting [2] and 2.75% (at 50.0 µM).

On to `Clc1ccnc2c1ccc1c(Cl)ccnc12`, for which the growth inhibition by setting is: under setting [1], 3%; under setting [2], 15%; (at 50.0 µM) 45.9%.

Turning to `O=C(O)c1ccc(NCc2c(O)ccc3ccccc23)cc1`, the growth inhibition is, setting by setting: under setting [1], 9%; under setting [2], 26%; (at 50.0 µM) 19.1%.

With `N#CSCCl`, the growth inhibition reads like this: under setting [1], 3%; under setting [2], 87% (active); (at 50.0 µM) 92% (active).

In the case of `COc1ccc2c(c1)CC[C@@H]1C2CC[C@]2(C)OC(=O)CCC12` (some centres not stated), the growth inhibition is, setting by setting: under setting [1], 12%; under setting [2], 97% (active); (at 50.0 µM) 71.7% (active).

Take `CCCC[NH-].CCCC[NH-].[I][Pt+2][I]`: the growth inhibition under setting [1] is 20%, the growth inhibition under setting [2] is 62% and the growth inhibition (at 50.0 µM) was 41.4%.

`C/C(=N\NC(=S)NCCCNC(=S)N/N=C(\C)c1ccccn1)c1ccccn1`: the growth inhibition was 17% under setting [1], 85% (active) under setting [2] and 88.9% (active) (at 50.0 µM).

Regarding `CC(C)OP(=O)(OC(C)C)/C(=N/Nc1ccc([N+](=O)[O-])cc1)NNC(=O)c1ccccc1`, the growth inhibition is 3% under setting [1], 92% (active) under setting [2] and 94.6% (active) (at 50.0 µM).

As to `COc1ccc(C2(O)c3ccccc3C(=O)C2c2ccccn2)cc1` (configuration not stated), the growth inhibition under setting [1] was 99% (active), the growth inhibition under setting [2] is 4% and the growth inhibition (at 50.0 µM) was 98.9% (active).

In the case of `COc1ccc(CN2C(=O)C(Cl)=C(Cl)C2=O)c(OC)c1`, the growth inhibition runs as follows: under setting [1], -2%; under setting [2], 44%; (at 50.0 µM) 99.5% (active).
